Rows were chosen to be rich in hits. Some 21% of all compounds tested hit in one or more screens of this group.
Pf growth 96h – P. falciparum growth inhibition at 96 hour, primary screen for plastid delayed-death inhibitors. P. falciparum luciferase reporter growth, 96 h. Potency, µM (doses to about 28.7 µM), for inactives: at the highest dose activity change, negative = inhibition, usual class: inhibitors. 6.9% of 320,000 active. AID 504834; note: potency is the fitted concentration of half-maximal effect; % is set by controls: 0 for no effect and ±100 for the full control effect
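Two parasite generations (96 h, 37 C, 5% CO2) of compound exposure in infected erythrocytes (0.05% parasitemia, 2% hematocrit). Luciferase-reporter P. falciparum; decreased luminescence indicates inhibited growth, aimed at apicoplast-acting delayed death.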
AMA1 RON2 block – inhibitors of Plasmodium falciparum AMA1-RON2 interaction; AlphaScreen AMA1-biotinylated RON2 peptide binding; Potency, µM (series often up to 58.2 µM), for inactives: at the top dose activity change, negative = inhibition, usual class: inhibitors; 0.2% of 360,000 active;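 note: potency is the fitted concentration of half-maximal effect; 0% = vehicle wells and -100% = peptide control; nearly all actives have a fitted effect of over 45% in size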
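AMA1 (3D7) with his tag at 25 nM final met compounds first, then biotinylated RON2 peptide at 25 nM; detection used donor plus acceptor beads, 10 µg/mL apiece, read by AlphaScreen after 30 min at room temperature.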
Cycloheximide cs – counter-screen hit for Shiga toxin inhibitors, cycloheximide; cell reporter, cycloheximide protein synthesis inhibition counterscreen; max response, %; 12% of 300,000 active; in the data active = max response mostly above about 13%, no sharp cut-off; inactive = mostly below about 14%; note: read at 38.3 µM for the half of the compounds with a filed dose; 0% is about no effect
HCV inh – blocks hepatitis C virus | 3.4% of 340,000 active | Huh7.5.1 HCVcc-Cre infection, luciferase reporter, 44 h | AID 651820 | Potency, µM (highest dose often 41.8 µM), inactives show at the top dose activity change, negative = inhibition, actives largely listed as inhibitors; note: potency is the fitted concentration of half-maximal effect; % is set by controls: 0 for no effect and ±100 for the full control effect
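A cell-based infection assay in which seeded cells (1,000 per well) receive test compound after 4 h, are inoculated with HCVcc-Cre at approximately 0.5 moi, and are incubated 44 h before luminescence detection.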
Shiga inhibitor – blocks Shiga toxin action in Vero cells | Vero cells, Shiga toxin protein synthesis inhibition reporter | inhibition, % at 38.7 µM | 9.2% of 290,000 active; in the data active = inhibition mostly above about 28%, no sharp cut-off; inactive = mostly below about 43%; note: 0% is about no effect
Pf growth 48h – P. falciparum growth inhibition at 48 hours (one generation). P. falciparum luciferase growth in erythrocytes, 48 h. Potency, µM (titrated, usually from 28.7 µM), for inactives: at the top dose activity change, negative = inhibition, actives largely listed as inhibitors. 5.9% of 310,000 active. AID 504832; note: potency is the fitted concentration of half-maximal effect; % is set by controls: 0 for no effect and ±100 for the full control effect
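Luciferase-expressing P. falciparum in infected erythrocytes (2% hematocrit, 0.1% parasitemia final) in RPMI 1640/0.5% Albumax were exposed to compound for 48 hours at 37 C, 5% CO2; growth read as luminescence.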
* hit, by the source's call; u = inconclusive; x = not tested or not shown; [ ] = another dose, or the depositor's remark. Unless noted, calls come from the whole dose curve; as a rule, active = well fitted curve in the direction sought with a large enough effect; inconclusive = small, poorly fitted or top-dose-only effect, or another doubt; inactive = no such curve, though single readings can be large; an effect the other way counts as inactive or inconclusive.

SMILES	Pf growth 96h	AMA1 RON2 block	Cycloheximide cs	HCV inh	Shiga inhibitor	Pf growth 48h
CC/C(=N\NC(=O)c1c[nH]c2ccccc12)c1cccs1	13µM*	-18%	62*	-10%	61*	u
CC[n+]1c(/C=C(\C)Nc2ccccc2)sc2ccccc21	-18%	-18%	-1	9%	-13	5.2µM*
COc1ccc(C(=O)CN2CCOCC2)cc1F	0.66µM*	20%	2	23%	7	34%
O=C(Oc1ccc(/C=N/NC(=O)c2ccccc2O)cc1)c1ccccc1	6.6µM*	-5%	16*	12%	25	x
COc1ccc(CNC(=O)C[C@@H]2C=C[C@@H](NS(=O)(=O)c3cccc(OC)c3)[C@@H](CO)O2)cc1	x	-8%	x	x	x	x
Cc1ccc(NC2=C/C(=N/S(=O)(=O)c3cccs3)c3ccccc3C2=O)cc1C	11%	-15%	31*	8%	50*	0.66µM*
Cc1ccc(NC(=O)COC(=O)C2(C)CC2(Cl)Cl)cc1S(=O)(=O)N1CCOCC1 (stereo not drawn)	u	-5%	x	-1%	x	u
CCOC(=O)c1ccc([N+](=O)[O-])c(CS(=O)(=O)c2ccc(Cl)cc2)c1	10%	-27%	-4	-5%	-9	4%
CCOc1ccc(Nc2cc(=O)oc3ccccc23)cc1	1.7µM*	-6%	9	-27%	24	1.3µM*
COc1ccc(/C=N/N2CCOCC2)cc1COc1ccc(Cl)cc1	2%	-22%	4	21%	0	17%
COc1ccc(C(C)=O)cc1CSc1nnc(-c2ccncc2)n1C	u	0%	-2	12%	10	6%
CSc1nc2ccccc2n1CC(=O)Nc1c(C)n(C)n(-c2ccccc2)c1=O	10µM*	-4%	1	13%	-6	13%
COc1ccc2cc(C(c3nnnn3C(C)(C)C)N3CCSCC3)c(=O)[nH]c2c1 (stereo not drawn)	-3%	-8%	-6	-24%	-27	12µM*
COC(=O)[C@]12CCCCC=C1N(Cc1cccc3ccccc13)C(=O)[C@H](CC(=O)NCCc1ccccc1OC)C2	x	-13%	x	x	x	x
O=S(=O)(NN=Cc1cccc(Cl)c1)c1ccccc1	x	-3%	x	x	x	x
O=C(COc1ccc(Cl)cc1)c1ccc(O)cc1O	110%	0%	25*	16%	69*	20%
Cc1cc(C(=O)N(C)C)sc1-c1ccccc1	271%	0%	63*	-4%	71*	267%
O=C(O)C1C2CCC(O2)C1C(=O)Nc1ccc(Cl)cc1 (stereo not drawn)	14%	-5%	6	11%	9	-4%
CC1(OC(=O)CCc2ccccc2)C(=O)C=C2C=C(c3ccc(C#N)cc3)N(CCc3c[nH]c4ccccc34)C=C2C1=O (stereo not drawn)	u	-2%	-4	u	-9	12µM*
O=C(NCCc1cscn1)C1CCC(=O)N(Cc2ccc(Cl)cc2)C1 (stereo not drawn)	-7%	9%	-4	34%	-21	29%
O=C(Nc1cc(Cl)ccc1-n1cncn1)c1cc(F)c(F)c(F)c1F	-7%	9%	x	-5%[8.37 µM]	x	-15%
CSc1nc2ccccc2n1CC(=O)Nc1ccccc1	115%	2%	-3	-3%	21	1%
CCOC(=O)c1c(C)[nH]c(C)c1C(=O)CSc1nnc(-c2ccco2)n1Cc1ccccc1	15µM*	-10%	-2	8%	-3	7.4µM*
Cc1cccc(NC(=O)/C=C/c2ccc(Cl)cc2)n1	u	-8%	35*	u	65*	129%
CC(C)CC[n+]1ccccc1/C=C/c1ccc(N(C)C)cc1	-10%	-2%	6	5µM*	-2	0.93µM*
SMILES	Pf growth 96h	AMA1 RON2 block	Cycloheximide cs	HCV inh	Shiga inhibitor	Pf growth 48h
COc1ccccc1OCC(=O)Nc1ccc(O)cc1C(=O)O	21%	-1%	-6	12%	-9	x
OC[C@@H]1CN(Cc2cccc(C(F)(F)F)c2)C[C@H](n2cnc3c(NCc4ccco4)ncnc32)O1	x	28%	x	x	x	x
Cc1cc(S(=O)(=O)NCC(c2ccc3c(c2)OCO3)N2CCOCC2)ccc1F (stereo not drawn)	15µM*	-5%	x	3%	x	u
COc1ccc2oc(C(=O)OCC(=O)NC3CC3)c(C)c2c1	44%	-13%	9	-5%	16	39%
CCC1OC(=O)C(C)[C@@H](O[C@H]2C[C@@](C)(OC)C(O)C(C)O2)C(C)[C@@H](O[C@@H]2OC(C)CC(N(C)C)C2O)[C@@](C)(O)CC(C)C(=O)[C@@H](C)C(O)[C@]1(C)O (stereo partly drawn)	u	x	x	x	x	-14%
CCCCSCCCNC(=O)Nc1ccc(CC)cc1	u	u	11*	9%	6	5%
CCCSc1ccc([C@@H]2[C@@H]3C(=O)N(C)C(=O)[C@@H]3[C@]3(C(=O)OC)CCCN23)cc1OC	8.3µM*	7%	x	u	x	12µM*
CCOC(=O)Cc1nnc(NC(=O)c2ccccc2OCC)s1	-17%	14%	-5	u	-2	-10%
Cc1cc(CN2CCCCC2C(=O)Nc2ccc(Oc3cccnc3)cc2)oc1C (stereo not drawn)	u	0%	21*	-20%	43*	u
C/C(Cl)=C/Cc1c(C)[nH]c2c(ccc3ccccc32)c1=O	-32%	7%	2	u	-3	0.19µM*
CCOC(=O)C1(Cc2ccccc2)CCN(Cc2cccc3c2OCO3)CC1	u	-21%	-4	-33%	2	u
COc1ccc(CCN2C(=O)C(Oc3ccccc3C)C2c2ccc3c(c2)OCO3)cc1 (stereo not drawn)	0.93µM*	-2%	3	u	-8	u
CC(C)C(=O)N1CCC1(C)C(=O)Nc1ccccc1OC(F)F (stereo not drawn)	x	6%	x	x	x	x
COc1ccc(-c2nnc(SCc3nnc(-c4ccc(Cl)cc4)o3)n2-c2ccccc2)cc1	u	33%	24*	u	57	-30%
COc1ccc(CCNC(=O)C2CC(c3ccc([N+](=O)[O-])cc3)=NO2)cc1 (stereo not drawn)	7%	4%	33*	u	43*	7%
Cc1ccc(CNC(=O)C2CCC(=O)N2C(C)C)cc1 (stereo not drawn)	u	11%	-2	-1%	-4	13%
N#Cc1c(NC(=O)CCC(=O)O)sc2c1CCCC2	2%	4%	-3	13%	-13	18%
O=C(CCn1c(=O)[nH]c2ccccc2c1=O)N1CC=C(c2ccccc2)CC1	-25%	-10%	1	-11%	-4	-1%
COP(=O)(OC)C(Nc1ccccc1)c1ccccc1 (stereo not drawn)	17µM*	4%	0	6%	-8	10%
c1ccc(CNc2nc(NCCc3ccncc3)c3sccc3n2)cc1	x	-13%	x	x	x	x
C[C@@H](O)CNC(C)(C)CC(=O)N[C@@H]1CCc2ccccc2N(Cc2ccc(-c3ccccc3-c3nn[nH]n3)cc2)C1=O	x	x	4	x	12	x
COc1ccc(OCC(=O)N2CCc3c([nH]c4ccccc34)C2c2ccccn2)cc1 (stereo not drawn)	u	7%	6	-28%	13	-10%
CCOc1cc2c(cc1OCC)-n1cccc1C(c1ccc(OC)c(OC)c1)NC2 (stereo not drawn)	0%	0%	-4	u	-9	u
